# Compound activity: PubChem, National Center for Advancing Translational Sciences (NCATS)
# Rows were chosen to be rich in hits. Some 2.6% of all compounds tested hit in one or more screens of this group.
# HEK293 cAMP cs: qHTS Assay for Agonists of the Thyroid Stimulating Hormone Receptor: Activators of Intracellular cAMP Concentrations in Parental HEK 293; parental HEK293 CNG cAMP sensor, membrane potential fluorescence; Potency, µM (doses to about 57.1 µM), without a hit: top-dose activation, usual class: activators; actives 2.5% (n = 73,000); further: % of control where 0% means no effect; nearly all actives have a fitted effect of over 55% in size
#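 Counterscreen for endogenous-receptor signalling: CNG-channel HEK 293 cells report cAMP rise by membrane depolarization. After 60 min dye equilibration with 100 uM RO 20-1724, compounds incubated 30 min before bottom-read fluorescence at 590 nm.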
# Caspase-7 inhib: qHTS Assay for Allosteric/Competitive Inhibitors of Caspase-7; P55210; recombinant caspase-7, Ac-DEVD-AFC fluorescence rate; Potency, µM (series often up to 57.5 µM), inactives show at the top dose activity change, negative = inhibition, usual class: inhibitors; actives 0.02% (n = 75,000); AID 889, 2007; active means well fitted inhibition curve with a large enough effect in the main read-out, with a control signal flat, not every such curve was filed as active; inconclusive means small, poorly fitted or top-dose-only effect, or a change in a side signal; further: % of control where 0% means no effect
# Casp1 inh: qHTS Assay for Allosteric/Competitive Inhibitors of Caspase-1; Caspase-1 enzyme, Ac-WEHD-AFC fluorogenic rate; actives 0.03% (n = 75,000); Potency, µM (series often up to 57.5 µM), inactives show at the top dose activity change, negative = inhibition, actives largely listed as inhibitors; P29466; AID 900, 2007;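 further: plate controls were vehicle for no effect and no substrate for full effect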
# TSHR ag: qHTS Assay for Agonists of the Thyroid Stimulating Hormone Receptor; HEK293-CNG-TSHR cells (CNG channel as cAMP sensor), membrane potential dye, cAMP; Potency, µM (highest dose often 57.1 µM), for the others: at the highest dose activation, hits mostly activators; actives 0.48% (n = 73,000); AID 926, 2007; active means well fitted activation curve with a large enough effect in the main read-out, with a control signal flat, not every such curve was filed as active; inconclusive means small, poorly fitted or top-dose-only effect, or a change in a side signal; inactive means no such curve, though single readings can be large or run the other way; % of control where 0% means no effect;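 further: the control signal comes from parental cells without the receptor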
#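 HEK 293 cells stably expressing TSHR and a cAMP-gated CNG channel; parental CNG-only cells as counterscreen. Cells preloaded 60 min with membrane potential dye plus 100 uM RO 20-1724, then compound 30 min; fluorescence read at 590 nm.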
# Active calls of the source: *; ? = inconclusive; nt = not tested or not shown; ! = not active in a repeat; [ ] = dose if it differs, or a comment. Unless noted, the call rests on the fitted dose curve; in most records, active means well fitted curve in the direction sought with a large enough effect; inconclusive means small, poorly fitted or top-dose-only effect, or another doubt; inactive means no such curve, though single readings can be large; an effect the other way counts as inactive or inconclusive. Potency means the concentration at half of the fitted maximal effect.
SMILES,HEK293 cAMP cs,Caspase-7 inhib,Casp1 inh,TSHR ag
COc1ccc(CNc2ccnc(-c3ccccc3C(F)(F)F)n2)c(OC)c1,7.9µM*,0%,0%,?
O=C(CSc1nc2cccnc2n1Cc1ccccc1)NCc1ccco1,6.3µM*,-1%,-2%,?
CCCC(=O)Nc1ccccc1NC(=O)C1CCCCC1,12%,0%,0%,17%
CCOc1ccc(OCC)c(NC(=O)CSc2nc3cccnc3n2C)c1,32µM*,-6%,-10%,?
COc1ccc(C)cc1NC(=O)c1cc2ccccc2o1,20µM*,-2%,-4%,?
c1ccc(CCc2ccccc2-c2nc(-c3ccccn3)no2)cc1,25µM*,-2%,-2%,?
COC(=O)[C@@H](NC(=O)c1cc(-c2ccccc2)nc2ccccc12)c1ccccc1,3.2µM*,nt,nt,?
CCc1cc2c(nc1CC)CCN(CC/C(C)=N/OC[C@@H](C)[C@H](OCc1ccccc1)C(C)C)C2,-3%[11.4 µM],1%[11.5 µM],-1%[11.5 µM],3%[11.4 µM]
CCCc1cc2c(c(=O)o1)C(O)C1OC1C2=O (stereo not given),-6%[11.4 µM],-1%[11.5 µM],3%[11.5 µM],-11%[11.4 µM]
Cc1cc(N2CCN(c3ccccc3)CC2)n2c(n1)nc1ccccc12,25µM*,-6%,-7%,?
O=c1c(-c2ccccc2)nc2cnc(N3CCNCC3)nc2n1C1CC1,-3%,?,nt,4%
Cc1nn(-c2ccccc2)c(C)c1C(=O)OCC(=O)c1c(N)n(CC(C)C)c(=O)n(C)c1=O,16µM*,-1%,-3%,?
CCC(=O)N1CCCc2cc(S(=O)(=O)N3CCN(c4ccccc4F)CC3)ccc21,25µM*,-5%,-5%,?
C=C(NC(=O)C(=C)NC(=O)c1csc(C2=N[C@@H]3c4csc(n4)[C@@H]4NC(=O)c5csc(n5)[C@@H]([C@](C)(O)[C@H](C)O)NC(=O)[C@@H]5CSC(=N5)/C(=C/C)NC(=O)[C@@H]([C@H](C)O)NC(=O)c5csc(n5)[C@]3(CC2)NC(=O)[C@@H](C)NC(=O)C(=C)NC(=O)[C@@H](C)NC(=O)[C@@H]([C@@H](C)CC)N[C@H]2C=Cc3c([C@H](C)O)cc(nc3[C@@H]2O)C(=O)O[C@H]4C)n1)C(N)=O,4%[25.6 µM],-2%[25.7 µM],-4%[25.7 µM],-12%[25.6 µM]
C=CCn1c(SCC(=O)NCc2cccs2)nnc1C1CCCCC1,29%,-3%,2%,-2%[11.4 µM]
C[C@@](N)(C(=O)O)c1ccc(C(=O)O)cc1,?,-1%,-11%,?
COc1cc(C2N(c3ccccc3)CCN2c2ccccc2)ccc1OC(C)=O,7%,-3%,-4%,3.2µM*
C[C@@H](CCC(=O)O)C(=O)O,11%[11.4 µM],0%[11.5 µM],-2%[11.5 µM],-1%[11.4 µM]
COc1ccc(C)cc1NC(=O)CN(Cc1nnc(-c2ccc(Cl)cc2)o1)C1CCCC1,16µM*,-9%,-4%,?
CC12CC(c3ccccc3O1)C(C(=O)NCc1ccccc1)C(=O)N2 (stereo not given),6%,-1%,-1%,12%
C=C(C)C(=O)OCC1CN2C(CCC(C)C2c2ccc(Br)cc2)C(=O)O1 (stereo not given),1.6µM*!,-1%[11.5 µM],-2%[11.5 µM],?
COc1cccc(-c2nc(CS(=O)(=O)CC(=O)Nc3cccc(C)c3C)c(C)o2)c1,25µM*,-2%,-2%,?
Cc1cc(C)n(CCc2nc(-c3cc4ccccc4o3)cs2)n1,16µM*,-4%,0%,?
N[C@@](CCc1ccccc1)(C(=O)O)c1ccccc1,-2%[11.4 µM],2%[11.5 µM],-1%[11.5 µM],-4%[11.4 µM]
c1ccc2c(c1)nnn2CN1CCOCC1,5%[11.4 µM],1%[11.5 µM],-1%[11.5 µM],2%[11.4 µM]
SMILES,HEK293 cAMP cs,Caspase-7 inhib,Casp1 inh,TSHR ag
CC(C)CCCC(C)C1CCC2C3CC=C4CC(O)CCC4(C)C3CCC12C (stereo not given),nt,1%,1%,nt
O=C(CSc1nnc(Cc2cccs2)n1C1CCCCC1)N1CCCc2ccccc21,13µM*,-4%,3%,?
OCC(O)C(O)[C@H](O[C@H]1OC(CO)C(O)C(O)C1O)[C@H](O)CO (stereo not given in full),nt,0%,1%,nt
CC1(C)Cc2ccccc2-c2nnc(SCC(=O)Nc3nc4ccccc4s3)n21,5µM*,-4%,-5%,?
C[C@@H]1C=CCC(=O)OC[C@H](C)C(=O)OC[C@H]2O[C@H]1C=C[C@@H]2O,4%[11.4 µM],3%[11.5 µM],1%[11.5 µM],8%[11.4 µM]
COc1cc2nncc(SCc3ccc(Cl)c(Cl)c3)c2cc1OC,-2%[11.4 µM],-3%[11.5 µM],3%[11.5 µM],1%[11.4 µM]
CCc1c2c(nc3cccc(OC)c13)OC(CC)C2 (stereo not given),16µM*,1%,-4%,?
COC(=O)[C@@]1(Cc2ccc(F)cc2)[C@H]2c3cc(C(=O)N(C)C)n(Cc4ccc(OC)c(OC)c4)c3C[C@H]2CN1C(=O)c1ccccc1,16µM*,-9%,-3%,?
CCCN(CCC)S(=O)(=O)c1cccc(C(=O)Nc2ccc3c(c2)OCO3)c1,16µM*,-2%,-5%,?
C=CCSc1nc2ccccc2c(=O)n1Cc1ccco1,8%[11.4 µM],0%[11.5 µM],-1%[11.5 µM],10%[11.4 µM]
Cc1c(C(=O)OCc2ccccc2)nnn1-c1nonc1N,7%,0%,-1%,9%
COC(=O)[C@@]1(Cc2ccc(OC)cc2)[C@H]2c3cc(C(=O)N4CCCC4)n(Cc4ccc(C)o4)c3C[C@H]2CN1C(=O)c1ccccc1,3.2µM*,-4%,-2%,?
CCCNC(=O)CS(=O)(=O)Cc1nc(-c2cccc(OC)c2)oc1C,16%,-1%,1%,13%
O=C(c1cnccn1)N1CCC2(CCCN(c3ccccc3)C2)CC1,20%,-1%,-1%,7%
O=c1cc(CN2CCOCC2)c2c(ccc3ccccc32)o1,?,-2%,-4%,?
COCCn1c(SCC(=O)N2CCCc3ccccc32)nnc1-c1ccco1,11%,0%,0%,2%
C(=N\n1cnnc1)/c1cn(Cc2ccccc2)c2ccccc12,13%,-2%,-2%,11%
CCN1C(C)=C(C(=O)OC)C(c2ccccc2)N2C(=O)[C@](O)(C(=O)OC)C(c3ccccc3)C(C(=O)c3ccccc3)=C12 (stereo not given in full),4µM*,-4%[11.5 µM],-1%[11.5 µM],?
CCc1nnc(NC(=O)CSc2nnc(-c3ccccc3OC)n2-c2ccccc2)s1,10µM*,0%,-1%,?
COCCn1c(C(=O)N(C)C)cc2c1C[C@H]1CN(C(=O)c3ccccc3)[C@@](Cc3ccc(F)cc3)(C(=O)OC)[C@@H]21,16µM*,-2%,1%,?
COC(=O)C1=C(C)N(Cc2ccccc2)C2=C3C(=O)N(C)C(=O)C3[C@@](O)(C(=O)OC)C(=O)N2C1c1ccccc1 (stereo not given in full),3%[11.4 µM],-3%[11.5 µM],-5%[11.5 µM],?
COc1cccc(-c2cncnc2NCc2ccccc2OC)c1,25µM*,-4%,-2%,?
CCOC(=O)C1CCCN(Cc2ccc(OC)cc2OC)C1 (stereo not given),32µM*,-1%,-1%,?
O=C(Nc1ccc2c(c1)OCO2)c1cccc2c1C(=O)N(C1CCCCC1)C2,19%,-7%,-1%,3.2µM*
O=C(COC(=O)C12CC3CC(CC(O)(C3)C1)C2)NC(=O)NCc1ccco1,2%,-3%,0%,-9%
